Source: PubChem BioAssay
HT1080NT lethal – kills 2HG-producing HT-1080-NT fibrosarcoma cells; Potency, µM (titrated, usually from 46.1 µM), for the others: at the highest dose activity, negative = less viability, usual class: cytotoxic; 360,000 compounds, 1.6% hits; HT-1080-NT fibrosarcoma viability, CellTiter-Glo ATP luminescence, 48 h;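 further: NT is the 2HG producing partner of a matched IDH1 knockdown line; potency means the concentration at half of the fitted maximal effect; 0% = DMSO-treated cells and -100% = media-only wells without cells; nearly all actives have a fitted effect of over 55% in size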
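A 48-hour cytotoxicity screen used HT-1080-NT cells plated 2 hours before compound delivery. ATP-based CellTiter-Glo luminescence measured viability, normalized to DMSO and no-cell controls.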
ELG1 DNA repair – ELG1-dependent DNA repair inhibition; HEK293T ELG1-luciferase reporter, luminescence, 16 h; DNA damage induced by 5-fluorouridine; Potency, µM (highest dose often 46.1 µM), for the others: at the highest dose activity change, negative = inhibition, actives largely listed as inhibitors; 330,000 compounds, 2.3% hits; further: potency means the concentration at half of the fitted maximal effect; nearly all actives have a fitted effect of over 55% in size
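In this reporter screen, reduction of luminescence relative to DMSO vehicle indicated activity. Compounds and 5-fluorouridine were added together to 2,000 cells per well, incubated for 16 hr at 37 °C, then developed with ONE-Glo.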
DT40 TDP1 no CPT – qHTS for Inhibitors of human tyrosyl-DNA phosphodiesterase 1 (TDP1): qHTS in cells in absence of CPT | AID 686978, 2013 | 420,000 compounds, 15% hits | Potency, µM (top dose mostly 46.2 µM), inactives show at the highest dose activity change, negative = growth inhibition, most hits filed as inhibitors | DT40 Tdp1-/- hTDP1 cells, no CPT, ATP luminescence, 48 h; further: potency means the concentration at half of the fitted maximal effect; nearly all actives have a fitted effect of over 55% in size
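Chicken DT40 Tdp1-/- cells complemented with human TDP1, screened without camptothecin (DMSO vehicle only), 400 cells/well. Compounds pin-transferred, cells incubated at 37 °C for at least 48 hr. Growth read as ATP-dependent luminescence (CellTiter-Glo, 30 min at RT).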
DT40 TDP1 CPT – DT40-hTDP1 cell growth loss with CPT; AID 686979; chicken DT40 Tdp1-/-;hTDP1 cells + 20 nM CPT, ATP luminescence, 48 h; 420,000 compounds, 12% hits; Potency, µM (titrated, usually from 46.2 µM), for inactives: top-dose activity change, negative = growth inhibition, usual class: inhibitors; further: potency means the concentration at half of the fitted maximal effect; nearly all actives have a fitted effect of over 55% in size
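Chicken DT40 Tdp1-/- cells complemented with human TDP1, 400 cells/well, exposed to compounds plus 20 nM camptothecin for at least 48 h at 37 C; viability read as ATP content by CellTiter-Glo luminescence.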
IL1B secr inh – inflammasome signaling inhibition, IL-1 beta readout | THP-1 LPS/ATP IL-1B secretion, AlphaLISA, 16 h; stronger effect = lower value | activity change, % at 57.5 µM | 360,000 compounds, 4.7% hits; in the data active means activity change below about -50%; inconclusive means mostly about -30% to -49%
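THP-1 cells pretreated 1 hr with compounds (up to 57.5 uM final), then stimulated with LPS (250 ng/mL final) plus ATP (1.25 mM final); secreted IL-1B measured by AlphaLISA after 16 hr, decreased signal indicating inhibition.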
HT1080 IDH1KD tx – toxicity to HT-1080 IDH1 knockdown cells (counter line). Potency, µM (series often up to 46.1 µM), without a hit: top-dose activity, negative = toxicity, usual class: cytotoxic. 360,000 compounds, 2% hits. HT-1080 IDH1 knockdown viability, ATP luminescence, 48 h;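 further: potency means the concentration at half of the fitted maximal effect; 0% = DMSO wells and -100% = cell-free medium wells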
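Assay cells: HT-1080 with IDH1 knockdown, 750 per well, RPMI/5% FBS. Exposure: 48 h at 37 °C following 2 h pre-incubation. Read: CellTiter-Glo luminescence; fitted concentration-response, curve class assigned.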
Numbers without * were called inactive; ? = inconclusive; . = not tested or not shown; [ ] = dose if it differs, or a comment. In the library only some 19% were active in any assay of this set; here they are far more common. Unless noted, the call rests on the fitted dose curve; in most records, active means well fitted curve in the direction sought with a large enough effect; inconclusive means small, poorly fitted or top-dose-only effect, or another doubt; inactive means no such curve, though single readings can be large; an effect the other way counts as inactive or inconclusive. Unless noted, on the % scale 0 is the no-effect control and ±100 the full control effect.

SMILES	HT1080NT lethal	ELG1 DNA repair	DT40 TDP1 no CPT	DT40 TDP1 CPT	IL1B secr inh	HT1080 IDH1KD tx
NC(=O)c1cc(-c2ccccc2)nc2ccc(Br)cc12	16%	-3%	4%	9%	-6	15%
N#Cc1cccc(-c2ccc3ncnc(NCc4ccccc4)c3c2)c1	.	.	26µM*	?	.	.
CCOc1ccc(-c2cn3c(n2)sc2cc(C(=O)NCCCN4CCCCCC4)ccc23)cc1	.	.	6.5µM*	5.8µM*	.	.
CCOC(=O)CSc1nc2ccsc2c(=O)n1C1CCN(C(=O)OCC)CC1	-11%[9.24 µM]	?	?	?	-12	-13%
COc1ccc(/C=C(\C#N)C(=O)OCC(=O)Nc2ccc(-c3nc4ccc(C)cc4s3)cc2)cc1	-3%	?	-4%	?	-25	-2%
O=C(Nc1nc2ccc(F)cc2s1)c1ccccn1	?	?	0.52µM*	0.65µM*	-95*	8.2µM*
COc1cccc(CN(C(=O)/C=C/c2ccco2)C2CCS(=O)(=O)C2)c1 (stereo not drawn)	10%	9%	3%	-3%	-7	8%
CN(C)c1ccc(-c2cncnc2NCc2cccnc2)cc1	.	.	-29%	?	.	.
CCN(c1ccccc1)S(=O)(=O)c1cc(C(=O)OCC(=O)c2c(N)n(C)c(=O)n(C)c2=O)ccc1C	-3%	.	23µM*	9.2µM*	0	-3%
Cc1cc(S(=O)(=O)C(CNC(=O)c2ccc(F)c(F)c2)c2cccs2)ccc1F (stereo not drawn)	.	.	-3%	3%	.	.
O=C(CN1CCN(S(=O)(=O)c2ccc(F)cc2)CC1)c1ccc(O)c(O)c1	-3%	?	23µM*	?	14	-3%
CN(C(=O)Nc1cn(C)c(=O)c2ccccc12)c1ccccc1	.	.	-3%	-5%	.	.
CCn1c(=O)c2c(nc3n2CCCN3c2cccc(C)c2)n(C)c1=O	16%	?	-14%	9%	-1	8%
Cc1ccc(-n2nc(C)c3c(C)cc(=O)n(CC(=O)Nc4cccc(C)c4C)c32)cc1	.	.	1.2µM*	-8%	.	.
CCCOc1nc2c(c(=O)n(C)c(=O)n2C)n1C	17%	-7%	-18%	-11%	2	10%
O=C(CCS(=O)(=O)c1nc(-c2cccs2)cc(C(F)(F)F)n1)Nc1ccc(Br)cc1	.	.	3.7µM*	5.2µM*	.	.
COc1cc(C(=O)Nc2cccc(-c3nc4ccccc4o3)c2C)cc(OC)c1OC	2%	1%	-12%	-1%	14	3%
Cc1noc(C)c1NC(=O)N(C)C[C@H]1OCCCC[C@@H](C)Oc2ccc(NC(=O)Nc3ccc(F)cc3)cc2C(=O)N([C@@H](C)CO)C[C@H]1C	-14%	.	18µM*	?	11	-1%
CCOC(=O)N1CCC(NCCNC(=O)c2cccc(F)c2)CC1	1%	14%	-20%	2%	0	5%
CCCCOc1ccccc1C1CC(=O)Nc2cc(C)c(C)cc21 (stereo not drawn)	.	.	18µM*	15µM*	.	.
Cc1ccc(Cn2c(SCc3ccc(C(=O)NC4CCCCC4)cc3)nc3ccncc32)cc1	.	.	21µM*	?	.	.
Cc1ccccc1-c1nc(CN(Cc2c(C)nn(C)c2C)C2CC2)c(C)o1	-4%	?	23µM*	?	-76*	-12%
NS(=O)(=O)c1cnccc1Nc1ccc(Cl)c(Cl)c1	-1%	-18%	-22%	-17%	-10	-14%
O=C(Cc1ccc(Cl)cc1)Nc1ccc(-c2cc3ccccc3oc2=O)c(Cl)c1	6.5µM*	?	2.9µM*	5.2µM*	23	6.5µM*
Cc1cccc(CNc2cc(-c3cccc(C#N)c3)ncn2)c1	.	.	4.6µM*	21µM*	.	.
SMILES	HT1080NT lethal	ELG1 DNA repair	DT40 TDP1 no CPT	DT40 TDP1 CPT	IL1B secr inh	HT1080 IDH1KD tx
CC[C@@H](NCCCn1cnc2c(SC)ncnc21)c1ccccc1	-1%	.	?	16µM*	0	-30%
COc1cccc(/C=C2\SC(=S)N(CCC(=O)N3CCCCC3CCO)C2=O)c1 (stereo not drawn)	-3%	-4%	18µM*	13µM*	?	-22%
CC(C)(C)C(=O)NNc1nc(-c2ccccc2)c2cc(Br)ccc2n1	-6%	1%	13µM*	16µM*	-16	-25%
Cc1cc(C)c2c(c1)cc(C)c1nnc(SCC(=O)Nc3ccc(S(=O)(=O)N4CCCCC4)cc3)n12	-8%	8%	21µM*	?	1	-16%
Cc1nc(-c2ccc(Cl)cc2)sc1CCNC(=O)Cc1ccc(F)cc1	.	.	15µM*	16µM*	.	.
COc1ccc(C(=O)NN(C)c2nc(C(F)(F)F)nc3ccccc23)cc1	?	?	0.21µM*	0.18µM*	94	0.0065µM*
Cc1cc(=O)oc2cc(O)cc(OCc3ccccc3)c12	10%	.	16µM*	?	38	10%
COCCNC(=O)CN1C(=O)NC2(CCCc3ccccc32)C1=O (stereo not drawn)	1%	-16%	-3%	1%	-1	23%
COc1ccc(CCNC(=O)CCCn2c(=O)c3ccccc3n(Cc3ccccc3C)c2=O)cc1OC	.	.	-2%	-24%	.	.
COc1ccc(-c2nc3sc(CCNC(=O)c4ccco4)c(C)n3n2)cc1	.	.	13µM*	?	.	.
Cc1ccc(C(C(=O)NCc2ccco2)N(C(=O)CNC(=O)c2cccs2)c2c(C)cccc2C)cc1 (stereo not drawn)	12%	17%	?	?	-22	12%
COc1cccc(-c2oc3c(c2C#CC2(N)CCCCC2)C(O)CCC3)c1 (stereo not drawn)	16µM*	.	18µM*	18µM*	-11	?
Cc1cc(NS(=O)(=O)c2ccc(NC(=O)c3cc(-c4cccnc4)nc4ccc(Cl)cc34)cc2)no1	-1%	-3%	8%	15%	39	7%
COc1ccc(/C=C2/SC(=S)N(CCCC(=O)Nc3ccc(O)cc3)C2=O)cc1	?	-9%	?	?	-17	?
CCCCCCCCCCS(=O)(=O)N/N=C/c1ccc(O)cc1	?	6%	?	16µM*	?	?
